In ChEMBL document CHEMBL1961873, “Compounds: GSK PKIS; Assays: Nanosyn kinase panel” (2012):

Assays:
[1] = target: Glycogen synthase kinase-3 beta (Homo sapiens) (UniProt P49841); settings: at 1 µM;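 further: reported values are mean percent inhibition of GSK3B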
[2] = target: Homeodomain-interacting protein kinase 1 (Homo sapiens) (UniProt Q86Z02); settings: at 0.1 µM
[3] = target: Homeodomain-interacting protein kinase 1 (Homo sapiens) (UniProt Q86Z02); settings: at 1 µM
[4] = target: T1, Homeodomain-interacting protein kinase 4 (Homo sapiens) (UniProt Q8NE63); settings: at 0.1 µM
T1 sequence (whole entry): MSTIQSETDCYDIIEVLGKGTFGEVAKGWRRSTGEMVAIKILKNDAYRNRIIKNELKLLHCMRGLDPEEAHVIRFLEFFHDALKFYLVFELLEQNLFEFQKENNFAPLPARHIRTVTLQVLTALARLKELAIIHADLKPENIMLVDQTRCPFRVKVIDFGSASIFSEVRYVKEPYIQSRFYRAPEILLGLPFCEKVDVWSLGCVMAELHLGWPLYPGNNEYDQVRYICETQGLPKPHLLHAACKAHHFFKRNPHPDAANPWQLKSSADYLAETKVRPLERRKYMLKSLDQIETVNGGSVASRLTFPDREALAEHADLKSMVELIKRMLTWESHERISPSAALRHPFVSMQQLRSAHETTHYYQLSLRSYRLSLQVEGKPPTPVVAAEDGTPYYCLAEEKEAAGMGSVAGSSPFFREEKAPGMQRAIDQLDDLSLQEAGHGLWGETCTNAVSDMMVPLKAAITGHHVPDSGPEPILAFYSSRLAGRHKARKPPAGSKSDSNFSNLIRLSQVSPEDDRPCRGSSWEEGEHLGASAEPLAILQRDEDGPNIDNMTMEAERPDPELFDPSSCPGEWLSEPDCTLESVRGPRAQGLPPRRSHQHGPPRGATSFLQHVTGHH

[5] = target: T1, Homeodomain-interacting protein kinase 4 (Homo sapiens); settings: at 1 µM
[6] = target: Mitogen-activated protein kinase 9 (Homo sapiens) (UniProt P45984); settings: at 0.1 µM
[7] = target: Mitogen-activated protein kinase 9 (Homo sapiens) (UniProt P45984); settings: at 1 µM
[8] = target: Mitogen-activated protein kinase 1 (Homo sapiens) (UniProt P28482); settings: at 0.1 µM
[9] = target: Mitogen-activated protein kinase 1 (Homo sapiens) (UniProt P28482); settings: at 1 µM
[10] = target: Mitogen-activated protein kinase 3 (Homo sapiens) (UniProt P27361); settings: at 0.1 µM
[11] = target: Mitogen-activated protein kinase 3 (Homo sapiens) (UniProt P27361); settings: at 1 µM
[12] = target: SRSF protein kinase 3 (Homo sapiens) (UniProt Q9UPE1); settings: at 0.1 µM
[13] = target: SRSF protein kinase 3 (Homo sapiens) (UniProt Q9UPE1); settings: at 1 µM
[14] = target: Mitogen-activated protein kinase 14 (Homo sapiens) (UniProt Q16539); settings: at 0.1 µM
[15] = target: Mitogen-activated protein kinase 14 (Homo sapiens) (UniProt Q16539); settings: at 1 µM
[16] = target: Mitogen-activated protein kinase 11 (Homo sapiens) (UniProt Q15759); settings: at 0.1 µM
[17] = target: Mitogen-activated protein kinase 11 (Homo sapiens) (UniProt Q15759); settings: at 1 µM
[18] = target: T2, Mitogen-activated protein kinase 13 (Homo sapiens) (UniProt O15264); settings: at 0.1 µM
T2 sequence (whole entry): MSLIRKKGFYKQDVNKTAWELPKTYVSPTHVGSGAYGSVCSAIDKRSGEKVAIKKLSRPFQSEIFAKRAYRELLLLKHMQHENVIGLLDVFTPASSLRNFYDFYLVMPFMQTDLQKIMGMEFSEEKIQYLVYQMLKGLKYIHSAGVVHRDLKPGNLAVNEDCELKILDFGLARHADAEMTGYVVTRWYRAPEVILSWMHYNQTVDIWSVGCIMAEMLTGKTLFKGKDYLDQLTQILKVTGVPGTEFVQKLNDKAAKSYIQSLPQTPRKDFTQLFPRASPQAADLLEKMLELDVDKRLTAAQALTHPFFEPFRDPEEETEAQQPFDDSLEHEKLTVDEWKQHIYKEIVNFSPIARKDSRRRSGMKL

[19] = target: T2, Mitogen-activated protein kinase 13 (Homo sapiens); settings: at 1 µM
[20] = target: T3, Mitogen-activated protein kinase 12 (Homo sapiens) (UniProt P53778); settings: at 0.1 µM
T3 sequence (whole entry): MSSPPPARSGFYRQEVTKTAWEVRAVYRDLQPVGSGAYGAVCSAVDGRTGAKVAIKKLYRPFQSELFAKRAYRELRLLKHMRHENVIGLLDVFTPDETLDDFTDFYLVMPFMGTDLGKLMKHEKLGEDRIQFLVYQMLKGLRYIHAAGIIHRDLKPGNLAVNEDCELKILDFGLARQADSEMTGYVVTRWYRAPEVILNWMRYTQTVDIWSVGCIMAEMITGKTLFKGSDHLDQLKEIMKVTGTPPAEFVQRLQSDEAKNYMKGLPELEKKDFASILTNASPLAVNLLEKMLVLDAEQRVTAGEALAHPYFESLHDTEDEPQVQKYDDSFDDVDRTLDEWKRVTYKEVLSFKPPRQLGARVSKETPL

Chain of Glycogen synthase kinase-3 beta (Homo sapiens) (P49841 whole entry, looked up): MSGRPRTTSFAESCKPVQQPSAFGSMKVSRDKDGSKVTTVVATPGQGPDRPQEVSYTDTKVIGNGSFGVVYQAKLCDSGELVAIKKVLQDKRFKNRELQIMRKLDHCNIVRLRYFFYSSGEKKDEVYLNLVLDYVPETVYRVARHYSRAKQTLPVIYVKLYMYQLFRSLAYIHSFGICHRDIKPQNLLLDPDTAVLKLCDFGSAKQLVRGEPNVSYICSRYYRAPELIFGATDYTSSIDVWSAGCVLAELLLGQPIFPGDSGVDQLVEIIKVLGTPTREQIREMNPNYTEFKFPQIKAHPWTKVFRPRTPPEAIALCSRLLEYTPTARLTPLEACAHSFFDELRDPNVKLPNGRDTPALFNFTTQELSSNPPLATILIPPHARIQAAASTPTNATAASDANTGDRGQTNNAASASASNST
Chain of Mitogen-activated protein kinase 14 (Homo sapiens) (Q16539 whole entry): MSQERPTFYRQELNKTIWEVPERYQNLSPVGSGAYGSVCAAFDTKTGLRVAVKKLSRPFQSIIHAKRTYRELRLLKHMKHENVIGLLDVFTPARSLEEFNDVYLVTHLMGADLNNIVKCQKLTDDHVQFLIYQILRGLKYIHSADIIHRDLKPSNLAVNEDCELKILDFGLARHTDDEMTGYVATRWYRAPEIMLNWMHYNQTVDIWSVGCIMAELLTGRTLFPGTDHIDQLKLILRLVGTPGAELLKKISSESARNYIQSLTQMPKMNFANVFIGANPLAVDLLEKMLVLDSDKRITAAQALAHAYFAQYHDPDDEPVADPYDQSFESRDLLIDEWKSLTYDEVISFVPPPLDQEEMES
Chain of Mitogen-activated protein kinase 11 (Homo sapiens) (Q15759 whole entry): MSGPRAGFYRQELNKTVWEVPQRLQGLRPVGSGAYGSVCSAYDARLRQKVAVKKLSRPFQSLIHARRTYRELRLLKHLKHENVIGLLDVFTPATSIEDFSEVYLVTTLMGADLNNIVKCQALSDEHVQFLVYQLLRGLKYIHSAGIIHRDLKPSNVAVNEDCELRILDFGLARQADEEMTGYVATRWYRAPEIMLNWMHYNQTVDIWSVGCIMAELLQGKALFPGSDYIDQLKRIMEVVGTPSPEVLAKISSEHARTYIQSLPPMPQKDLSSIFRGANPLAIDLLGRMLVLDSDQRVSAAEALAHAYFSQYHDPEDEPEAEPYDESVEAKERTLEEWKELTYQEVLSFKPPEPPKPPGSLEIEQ
Chain of Mitogen-activated protein kinase 1 (Homo sapiens) (P28482 whole entry): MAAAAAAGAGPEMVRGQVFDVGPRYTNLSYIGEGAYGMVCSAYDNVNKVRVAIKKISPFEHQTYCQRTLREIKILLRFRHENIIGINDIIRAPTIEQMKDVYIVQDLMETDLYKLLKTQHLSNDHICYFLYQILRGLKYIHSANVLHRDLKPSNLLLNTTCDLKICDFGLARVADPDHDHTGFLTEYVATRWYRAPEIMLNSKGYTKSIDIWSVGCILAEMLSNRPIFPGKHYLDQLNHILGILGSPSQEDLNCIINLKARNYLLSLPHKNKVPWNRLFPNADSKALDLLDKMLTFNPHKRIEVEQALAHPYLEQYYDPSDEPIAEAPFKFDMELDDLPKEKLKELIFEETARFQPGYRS
Chain of Homeodomain-interacting protein kinase 1 (Homo sapiens) (Q86Z02 whole entry, looked up): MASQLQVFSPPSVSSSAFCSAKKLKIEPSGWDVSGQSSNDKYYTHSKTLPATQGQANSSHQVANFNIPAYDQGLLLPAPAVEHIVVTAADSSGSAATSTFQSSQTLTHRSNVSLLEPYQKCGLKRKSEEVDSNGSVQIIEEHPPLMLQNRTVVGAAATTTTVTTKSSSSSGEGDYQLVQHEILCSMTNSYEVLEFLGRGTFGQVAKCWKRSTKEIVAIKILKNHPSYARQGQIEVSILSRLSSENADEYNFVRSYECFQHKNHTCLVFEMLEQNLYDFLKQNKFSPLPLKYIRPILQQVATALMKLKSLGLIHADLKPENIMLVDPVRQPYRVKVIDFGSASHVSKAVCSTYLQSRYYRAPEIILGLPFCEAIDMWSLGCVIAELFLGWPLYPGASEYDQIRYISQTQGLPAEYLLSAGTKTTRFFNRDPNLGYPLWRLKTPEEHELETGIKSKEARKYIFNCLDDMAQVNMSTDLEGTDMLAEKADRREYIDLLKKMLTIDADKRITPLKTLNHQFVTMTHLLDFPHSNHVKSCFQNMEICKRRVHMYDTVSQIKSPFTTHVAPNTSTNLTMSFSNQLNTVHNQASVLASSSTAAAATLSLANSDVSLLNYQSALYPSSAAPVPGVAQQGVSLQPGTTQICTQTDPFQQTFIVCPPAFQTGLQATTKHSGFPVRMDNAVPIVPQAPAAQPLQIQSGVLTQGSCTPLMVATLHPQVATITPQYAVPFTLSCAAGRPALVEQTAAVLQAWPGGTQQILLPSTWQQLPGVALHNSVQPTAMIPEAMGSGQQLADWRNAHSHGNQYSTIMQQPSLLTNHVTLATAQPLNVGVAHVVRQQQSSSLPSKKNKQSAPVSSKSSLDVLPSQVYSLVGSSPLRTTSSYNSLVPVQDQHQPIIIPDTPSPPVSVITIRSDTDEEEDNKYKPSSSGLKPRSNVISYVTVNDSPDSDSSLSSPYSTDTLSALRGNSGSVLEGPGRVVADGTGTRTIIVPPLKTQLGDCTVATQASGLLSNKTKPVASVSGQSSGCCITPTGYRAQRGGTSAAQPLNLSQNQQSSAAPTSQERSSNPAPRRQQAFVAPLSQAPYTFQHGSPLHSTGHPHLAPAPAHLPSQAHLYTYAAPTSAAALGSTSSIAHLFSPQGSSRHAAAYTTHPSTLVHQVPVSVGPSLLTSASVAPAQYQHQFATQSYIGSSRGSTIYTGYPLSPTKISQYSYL
Chain of Mitogen-activated protein kinase 3 (Homo sapiens) (P27361 whole entry): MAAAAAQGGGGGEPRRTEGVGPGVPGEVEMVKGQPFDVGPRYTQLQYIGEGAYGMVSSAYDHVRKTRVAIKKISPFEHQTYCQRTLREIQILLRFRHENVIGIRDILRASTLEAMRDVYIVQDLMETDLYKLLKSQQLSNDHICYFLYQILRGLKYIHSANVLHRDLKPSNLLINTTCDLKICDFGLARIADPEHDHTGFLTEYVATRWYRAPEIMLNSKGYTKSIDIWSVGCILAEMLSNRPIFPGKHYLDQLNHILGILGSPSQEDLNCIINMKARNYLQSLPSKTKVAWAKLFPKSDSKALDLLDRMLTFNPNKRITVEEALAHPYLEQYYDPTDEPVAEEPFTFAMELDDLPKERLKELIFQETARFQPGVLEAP
Chain of Mitogen-activated protein kinase 9 (Homo sapiens) (P45984 whole entry, looked up): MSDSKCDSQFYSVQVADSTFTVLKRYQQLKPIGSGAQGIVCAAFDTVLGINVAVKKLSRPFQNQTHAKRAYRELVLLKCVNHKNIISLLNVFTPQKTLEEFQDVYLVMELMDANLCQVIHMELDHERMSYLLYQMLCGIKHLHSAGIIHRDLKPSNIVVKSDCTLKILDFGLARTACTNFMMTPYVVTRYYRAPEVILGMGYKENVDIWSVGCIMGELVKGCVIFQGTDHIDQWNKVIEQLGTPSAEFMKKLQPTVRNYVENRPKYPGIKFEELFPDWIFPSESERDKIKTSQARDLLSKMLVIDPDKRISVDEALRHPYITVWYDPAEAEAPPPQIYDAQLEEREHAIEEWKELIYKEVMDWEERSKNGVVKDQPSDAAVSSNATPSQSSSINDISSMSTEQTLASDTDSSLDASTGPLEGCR
Chain of SRSF protein kinase 3 (Homo sapiens) (Q9UPE1 whole entry): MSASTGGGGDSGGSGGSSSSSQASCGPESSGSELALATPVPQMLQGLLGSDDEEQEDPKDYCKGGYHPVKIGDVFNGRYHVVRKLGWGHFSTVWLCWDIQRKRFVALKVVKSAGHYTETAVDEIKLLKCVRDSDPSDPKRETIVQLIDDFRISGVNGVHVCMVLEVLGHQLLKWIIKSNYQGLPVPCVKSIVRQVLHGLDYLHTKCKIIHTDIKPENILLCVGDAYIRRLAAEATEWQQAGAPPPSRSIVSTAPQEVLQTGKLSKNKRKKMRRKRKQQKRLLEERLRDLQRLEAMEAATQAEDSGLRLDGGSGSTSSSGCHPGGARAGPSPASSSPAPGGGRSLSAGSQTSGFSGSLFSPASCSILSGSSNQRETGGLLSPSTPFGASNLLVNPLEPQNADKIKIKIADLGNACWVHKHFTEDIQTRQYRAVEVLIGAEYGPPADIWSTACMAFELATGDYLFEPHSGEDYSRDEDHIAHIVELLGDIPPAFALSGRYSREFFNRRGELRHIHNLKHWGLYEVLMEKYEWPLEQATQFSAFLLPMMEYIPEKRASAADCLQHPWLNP

SMILES | inhibition [1] | inhibition [2] | inhibition [3] | inhibition [4] | inhibition [5] | inhibition [6] | inhibition [7] | inhibition [8] | inhibition [9] | inhibition [10] | inhibition [11] | inhibition [12] | inhibition [13] | inhibition [14] | inhibition [15] | inhibition [16] | inhibition [17] | inhibition [18] | inhibition [19] | inhibition [20]
CCS(=O)(=O)c1ccc(OC)c(Nc2ncc(-c3cccc(C(C)=O)c3)o2)c1 | 12.4% | 5.49% | 23% | 5.03% | 27.3% | -1.02% | 1.43% | 4.9% | 3.99% | 2.3% | 4.06% | 0.96% | 0.97% | 2.16% | 5.09% | 3.95% | 3.42% | -0.9% | 3.45% | -1.65%
CC(C)c1ccc(-c2cc(-c3c[nH]nc3-c3ccccn3)ccn2)cc1 | 3.51% | -2.26% | 0.99% | 0.13% | 3.76% | 0.51% | 2.5% | -0.73% | 2.22% | 0.86% | -2.17% | -1.14% | 0.11% | 5.48% | 15.8% | 1.06% | 8.12% | 5.51% | 0.87% | 0.13%
CN(C)CCNC(=O)Nc1ccc(N(C)c2ccnc(Nc3ccc(CS(C)(=O)=O)cc3)n2)cc1 | 4.47% | 0.8% | 4.6% | 0.19% | 3.28% | 4.37% | 5.22% | 5.77% | 4.8% | 2.98% | 1.29% | 1.45% | -2.85% | 2.66% | 7.04% | 2.16% | 2.52% | 1.99% | 3.74% | -0.76%
